In PubChem BioAssay AID651789 (National Center for Advancing Translational Sciences (NCATS), 2012):
Results filed as inconclusive are left out. A call without a number means that no potency is given here. The source made the active and inactive calls. Calls follow the shape of the dose curve; as a rule, active = well fitted inhibition curve with a large enough effect; inconclusive = small, poorly fitted or top-dose-only effect; inactive = no such curve, though single readings can be large or run the other way.

Experiment: Acumen qHTS Assay for Inhibitors of the mTORC1 Signaling Pathway in WT MEF Cells: Hit Validation; also: nearly all actives have a fitted effect of over 60% in size
Conditions: Acumen imaging; series mostly up to 37.3 µM
Outline: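 Read-out is immunofluorescent phospho-rpS6 (Ser235/236) normalised to PI-stained cell number, reported as % active cells using a 7.5 nM rapamycin threshold. Cells: WT or Tsc2-/-, p53-/- MEFs, compound-exposed 24 h at 37C; PI count also tracks viability.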
Potency is read from the fitted curve at half-maximal effect.

Row | SMILES | Potency
1 | CCN1CCOC(=O)C1CC(=O)Nc1ccc(Br)cc1 (stereo not given) | inactive
2 | NC(=O)c1ccc(-c2nc(-c3ccc4c(c3)OCO4)c(-c3ccccn3)[nH]2)cc1 | inactive
3 | Cc1cccc(C(=O)Nc2c3c(nn2-c2ccc(Cl)cc2)CS(=O)(=O)C3)c1 | inactive
4 | Cc1ccccc1CS(=O)(=O)c1ncc(Cl)c(C(=O)Nc2nnc(C(C)C)s2)n1 | 11700 nM (active)
5 | CCN(CC)CCOC(=O)c1ccc(NC(=O)c2nn(-c3ccc(C)cc3)c(=O)c3c2c2ccccc2n3C)cc1 | 1170 nM (active)
6 | Cc1cccc(NC(=O)c2nc(S(C)(=O)=O)ncc2Cl)c1 | 1650 nM (active)
7 | COc1ccc(S(=O)(=O)N(Cc2nc(-c3cccc(C)c3)no2)C2CCCCC2)cc1 | inactive
8 | CN1CCN(C2(CNC(=O)c3ccc(C(C)(C)C)cc3)CCCCC2)CC1 | inactive
9 | COc1cc(Cl)c(C)cc1NC(=O)C1CCN(c2nc3ccccc3n3cccc23)CC1 | inactive
10 | COCCCNC(=O)c1ccc(CSc2nc3cccnc3n2Cc2ccc(OC)cc2)cc1 | inactive
11 | COc1ccc(OC)c(NC(=O)c2nc(S(=O)(=O)Cc3ccc(F)cc3)ncc2Cl)c1 | 3290 nM (active)
12 | CC(C)OCCCn1c(=O)c2ccccc2n2c(-c3ccc(F)cc3)nnc12 | inactive
13 | CCS(=O)(=O)c1ncc(Cl)c(C(=O)N2CCN(c3cccc(Cl)c3)CC2)n1 | 2610 nM (active)
14 | O=C(COc1ccc(F)cc1)Nc1ccc(Cl)c(-c2nc3ccccc3[nH]2)c1 | inactive
15 | COc1ccc(-c2nc(C)c(CCNC(=O)c3ccccc3Br)s2)cc1OC | inactive
16 | O=C(CC(NCc1cccnc1)C(=O)O)Nc1ccc(O)cc1 (stereo not given) | inactive
17 | COc1cc(CNc2ccc3c(c2)ncn3C(C)C)cc(OC)c1OC | inactive
18 | O=C(CCOc1ccccc1)N(Cc1cccnc1)c1nc2c(F)cccc2s1 | 13100 nM (active)
19 | Cc1cc(OCC(=O)Nc2cc(-c3nc4ccccc4[nH]3)ccc2C)ccc1Cl | inactive
20 | NS(=O)(=O)c1cc(C(=O)O)c(NCc2ccco2)cc1Cl | inactive

Row | SMILES | Potency
21 | CN(Cc1ccccc1)C(=O)CSc1c2c(nc3ccc(Cl)cc13)CCCC2 | inactive
22 | C#Cc1cccc(Nc2ncnc3cc(OCCOC)c(OCCOC)cc23)c1 | inactive
23 | Cc1ccc([C@H]2Nc3ccc(S(=O)(=O)Nc4cccc(Cl)c4C)cc3[C@H]3C=CC[C@H]32)cc1 | inactive
24 | CCN(CC)Cc1c(NC(=O)c2ccc(OC)cc2)sc2c1CCCC2 | inactive
25 | COc1ccccc1NC(=O)CSc1ccc(-c2ccccn2)nn1 | inactive
26 | COc1ccc(NC(=O)C(NC(=O)/C=C\c2ccc3c(c2)OCO3)c2ccccc2)cc1 (stereo not given) | inactive
27 | CCN(Cc1nc(-c2ccc(OC)cc2)oc1C)S(=O)(=O)c1ccc(Cl)cc1 | inactive
28 | CCS(=O)(=O)c1ncc(Cl)c(C(=O)N(Cc2ccccc2)Cc2ccco2)n1 | 3290 nM (active)
29 | COc1cccc(-c2nnc3sc(CN4CCCCC4)cn23)c1 | 1650 nM (active)
30 | Cc1ccc(-c2nnn(CC(=O)N(CC(=O)NCCC(C)C)c3ccc(F)cc3)n2)cc1 | inactive
31 | Cc1c(C(=O)Nc2ccc(F)cc2F)nnn1-c1ccccc1Br | inactive
32 | CC1CCCCN1c1nnc(NC(=O)Nc2ccccc2F)s1 (stereo not given) | inactive
33 | O=C(CSc1nc2c([nH]c3ccccc32)c(=O)n1-c1ccc(F)cc1)NC1CCCCC1 | inactive
34 | Cc1ccc(-c2noc(CCC(=O)N(C)c3ccccc3F)n2)cc1 | inactive
35 | CC(C)c1ccc(NS(=O)(=O)c2ccc3nc(-c4ccccc4)[nH]c3c2)cc1 | inactive
36 | Cc1cccc(Oc2coc3cc(OCC(=O)NC4CCCCC4)ccc3c2=O)c1 | inactive
37 | O=C(NCC1CCN(Cc2cccc(Cl)c2)CC1)Nc1ccc(F)c(Cl)c1 | inactive
38 | CCCCS(=O)(=O)c1oc(-c2cccs2)nc1S(=O)(=O)c1ccccc1 | 1310 nM (active)
39 | COc1ccc(N(C)C(=O)c2cc(S(=O)(=O)N3CCc4ccccc43)cn2C)c(OC)c1 | inactive
40 | CCn1c2ccccc2c2cc(CN3CCN(Cc4ccc(Cl)cc4)CC3)ccc21 | inactive
